From PubChem BioAssay (Tox21) come the findings set out here.

SMILES strings stand for the structures. Values joined by “and” are separate entries in the source; they are usually repeats but may differ in a detail not shown here. Equal values may be shown once. More than one record can exist for a structure, and the calls need not agree. Active and inactive are the calls of the source. Unless noted, calls follow the shape of the dose curve; as a rule, active = well fitted curve in the direction sought with a large enough effect in the repeat runs; inconclusive = weak or mixed curves; inactive = no such curve, though single readings can be large; an effect the other way counts as inactive or inconclusive.

A short description of experiment [1]: qHTS assay to identify small molecule antagonists of the thyroid receptor (TR) signaling pathway - cell viability counter screen (AID 743064). Also: nearly all actives have a fitted effect of over 50% in size. Also: potency is read from the fitted curve at half-maximal effect. In outline:
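GH3.TRE-Luc cells, 4 h pre-plating; cpd + T3 1 nM final; 37 °C 23.5 h; CellTiter-Fluor 30 min; fluorescence read.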

The test system of experiment [2] is thyroid hormone receptor (rat, GH3 cells). Briefly: qHTS assay to identify small molecule agonists of the thyroid receptor (TR) signaling pathway (AID 743066; calls by dose curve). Background: Quantitative high-throughput screening tests each substance at several concentrations.
Experiment [3] has as its target Estrogen receptor (Homo sapiens) (UniProt P03372). Description: qHTS assay to identify small molecule agonists of the estrogen receptor alpha (ER-alpha) signaling pathway (AID 743075; calls by dose curve;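 also: HEK293 GripTite cells with ER-alpha and UAS-driven beta-lactamase reporter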; also: potency is read from the fitted curve at half-maximal effect).
Experiment [4] shares this target. Briefly: qHTS assay to identify small molecule agonists of the estrogen receptor alpha (ER-alpha) signaling pathway using the BG1 cell line (AID 743079). Also: nearly all actives have a fitted effect of over 20% in size. Also: potency is read from the fitted curve at half-maximal effect. Particulars: BG1Luc4E2 cells, ERE-luciferase agonist, 22 h; activation: at 70.3 µM (top of the series).
Experiment [5] in a line: qHTS assay to identify small molecule antagonists of the estrogen receptor alpha (ER-alpha) signaling pathway using the BG1 cell line (AID 743080; calls by dose curve;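 also: BG1 cells stimulated with 17beta-estradiol alongside compound; nearly all actives have a fitted effect of over 25% in size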). To be noted: BG1Luc4E2 ERE-luciferase antagonist mode, luminescence; activity change, negative = inhibition: at 70.3 µM (top of the series). In outline:
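Quantitative HTS on the Tox21 10K library: BG1 cells with endogenous ER-alpha and ERE-luciferase reporter, 17beta-estradiol stimulation, 21.5 h compound exposure, luminescence endpoint with parallel fluorescence cytotoxicity counter-read.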

Experiment [6] can be described thus: qHTS assay to identify small molecule antagonists of the estrogen receptor alpha (ER-alpha) signaling pathway using the BG1 cell line - cell viability counter screen (AID 743081).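 Also: compound given together with 17beta-estradiol as the ER stimulus; nearly all actives have a fitted effect of over 45% in size.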 Also: potency is read from the fitted curve at half-maximal effect.
Experiment [7] has as its target Aromatase (Homo sapiens) (UniProt P11511). Description: qHTS assay to identify aromatase inhibitors (AID 743083). Also: nearly all actives have a fitted effect of over 55% in size. Also: potency is read from the fitted curve at half-maximal effect.
In experiment [8] the target is Aryl hydrocarbon receptor (Homo sapiens) (UniProt P35869). Briefly: qHTS assay to identify small molecule that activate the aryl hydrocarbon receptor (AhR) signaling pathway (AID 743085). Also: nearly all actives have a fitted effect of over 15% in size. Also: potency is read from the fitted curve at half-maximal effect.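 As to activation: HG2L7.5c1 human HepG2 liver cells with stably integrated DRE-driven firefly reporter.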 In outline:
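Luminescence read-out: ONE-Glo reagent, 30 min at room temperature, in HG2L7.5c1 HepG2 reporter cells treated 24 h at 37C. Viability was measured beforehand by CellTiter-Fluor fluorescence after 30 min at 37C.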

The nature of experiment [9]: qHTS assay to identify small molecule that activate the aryl hydrocarbon receptor (AhR) signaling pathway - cell viability counter screen (AID 743086). Also: nearly all actives have a fitted effect of over 45% in size. Also: potency is read from the fitted curve at half-maximal effect. In outline: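 Cytotoxicity counter screen: CellTiter-Fluor signal (30 min, 37 C) in 4000 HepG2 cells/well carrying the DRE-luciferase reporter, following 24 h compound exposure at 37 C.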
Experiment [10] is described as follows: qHTS assay to identify small molecule antagonists of the peroxisome proliferator-activated receptor gamma (PPARg) signaling pathway - cell viability counter screen (AID 743194). Also: nearly all actives have a fitted effect of over 55% in size. Also: potency is read from the fitted curve at half-maximal effect. In outline:
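Viability was measured as CellTiter-Glo luminescence in GeneBLAzer PPARg UAS-bla HEK293H cells. These cells had been exposed 17 h at 37 C to compounds together with rosiglitazone at 50 nM final, with the beta-lactamase readout taken in the same wells.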

Experiment [11] in a line: qHTS assay for small molecule agonists of the antioxidant response element (ARE) signaling pathway - cell viability counter screen (AID 743203; calls by dose curve; also: nearly all actives have a fitted effect of over 55% in size; also: potency is read from the fitted curve at half-maximal effect). In outline:
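HepG2 cells carrying ARE-driven beta-lactamase; 2,000 cells/well; 5 hrs plating; compound pinned from DMSO; 16 hrs 37C/5% CO2; CellTiter-Glo added; 30 min RT; luminescence.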

Experiment [12] can be described thus: qHTS assay for small molecule activators of the heat shock response signaling pathway - cell viability counter screen (AID 743209). Also: nearly all actives have a fitted effect of over 50% in size. Also: potency is read from the fitted curve at half-maximal effect. The method in brief: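 Luminescence from CellTiter-Glo, added after the beta-lactamase FRET read, gave the viability signal. Cells were HSE-bla HeLa treated with DMSO-dissolved compounds for 5 h at 37 C following overnight plating.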

A short description of experiment [13]: qHTS assay to identify small molecule antagonists of the thyroid receptor (TR) signaling pathway (AID 743065). Also: nearly all actives have a fitted effect of over 55% in size. Also: potency is read from the fitted curve at half-maximal effect. The method in brief: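 Antagonism measured as loss of luciferase signal in GH3 cells stably carrying a TRE-luciferase reporter, co-treated with compound and T3 (1 nM final) for 23.5 h at 37 C. Viability was read in the same well by CellTiter-Fluor.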

Experiment [14] has as its target Estrogen receptor (Homo sapiens) (UniProt P03372). Description: qHTS assay to identify small molecule antagonists of the estrogen receptor alpha (ER-alpha) signaling pathway (AID 743069; active = well fitted curve in the direction sought with a large enough effect in the signal ratio in the repeat runs, not every such curve was filed as active; inconclusive = weak or mixed curves, or effect the other way; inactive = no such curve, though single readings can be large or run the other way; the % refers to the signal ratio; also: potency is read from the fitted curve at half-maximal effect). The method in brief:
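ER-alpha-UAS-bla GripTite HEK293 line; 2% charcoal-stripped FBS overnight; plated, 4 hr 37C/5% CO2; cpd in DMSO + 17beta-estradiol, 18 hr 37C; LiveBLAzer B/G FRET substrate 2 hr RT; fluorescence intensity.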

Experiment [15] can be described thus: qHTS assay to identify small molecule antagonists of the estrogen receptor alpha (ER-alpha) signaling pathway - cell viability counter screen (AID 743074; calls by dose curve;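 also: HEK293 cells carrying ER-alpha-UAS-bla reporter stimulated with 17beta-estradiol; nearly all actives have a fitted effect of over 45% in size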).
The nature of experiment [16]: qHTS assay to identify aromatase inhibitors - cell viability counter screen (AID 743084). Also: potency is read from the fitted curve at half-maximal effect.
The target of experiment [17] is Peroxisome proliferator-activated receptor gamma (Homo sapiens) (UniProt P37231). Description: qHTS assay to identify small molecule agonists of the peroxisome proliferator-activated receptor gamma (PPARg) signaling pathway (AID 743094; active = well fitted activation curve with a large enough effect in the signal ratio in the repeat runs, not every such curve was filed as active; inconclusive = weak or mixed curves, or effect the other way; inactive = no such curve, though single readings can be large or run the other way; the % refers to the signal ratio). In outline:
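Beta-lactamase FRET fluorescence was the read-out after a 1 h room-temperature substrate step, following 17 h compound treatment at 37C of HEK293H cells expressing a UAS-driven bla reporter responsive to PPARg.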

Experiment [18] is described as follows: qHTS assay for small molecule activators of the heat shock response signaling pathway (AID 743210; active = well fitted activation curve with a large enough effect in the signal ratio in the repeat runs, with a control signal flat, not every such curve was filed as active; inconclusive = weak or mixed curves; the % refers to the signal ratio;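 also: HeLa cells with beta-lactamase reporter driven by heat shock elements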). The method in brief: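 HeLa HSE-bla cells, overnight plating; cpd in DMSO 5 h, 37 C; LiveBLAzer B/G FRET substrate 2.5 h RT; fluorescence intensity read.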
The target of experiment [19] is Peroxisome proliferator-activated receptor gamma (Homo sapiens) (UniProt P37231). Description: qHTS assay to identify small molecule antagonists of the peroxisome proliferator-activated receptor gamma (PPARg) signaling pathway (AID 743191; calls by dose curve; also: nearly all actives have a fitted effect of over 30% in size; also: potency is read from the fitted curve at half-maximal effect). The method in brief: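 Beta-lactamase reporter under UAS control in HEK293H PPARg-bla cells; compound treatment 17 h at 37C. Read-out: fluorescence intensity after 1 h room-temperature incubation with LiveBLAzer B/G FRET substrate.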
Peroxisome proliferator-activated receptor gamma (Homo sapiens), sequence (P37231 whole entry, looked up): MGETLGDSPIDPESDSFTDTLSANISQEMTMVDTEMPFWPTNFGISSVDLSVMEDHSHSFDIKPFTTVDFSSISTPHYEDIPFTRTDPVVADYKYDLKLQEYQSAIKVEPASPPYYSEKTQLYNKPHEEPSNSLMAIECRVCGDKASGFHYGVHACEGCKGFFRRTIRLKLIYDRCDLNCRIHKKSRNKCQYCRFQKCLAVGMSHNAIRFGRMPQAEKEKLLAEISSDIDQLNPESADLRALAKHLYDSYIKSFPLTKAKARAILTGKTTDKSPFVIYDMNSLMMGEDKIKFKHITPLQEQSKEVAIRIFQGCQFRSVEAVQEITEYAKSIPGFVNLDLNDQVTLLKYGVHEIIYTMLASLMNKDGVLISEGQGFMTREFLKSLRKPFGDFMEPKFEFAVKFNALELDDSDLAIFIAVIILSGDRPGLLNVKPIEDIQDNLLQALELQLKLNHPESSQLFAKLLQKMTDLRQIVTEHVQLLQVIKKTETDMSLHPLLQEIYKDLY

The nature of experiment [20]: qHTS assay for small molecule agonists of the antioxidant response element (ARE) signaling pathway (AID 743202; active = well fitted activation curve with a large enough effect in the signal ratio in the repeat runs, not every such curve was filed as active; inconclusive = weak or mixed curves, or effect the other way; inactive = no such curve, though single readings can be large or run the other way; the % refers to the signal ratio; also: potency is read from the fitted curve at half-maximal effect). In outline: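 Quantitative high-throughput format in HepG2 cells bearing an integrated ARE-beta-lactamase reporter. Compound exposure lasted 16 h at 37 C, and fluorescence was read 2 h after adding LiveBLAzer B/G substrate at room temperature.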
% is scaled to controls: 0 for no effect and ±100 for the full control effect.

Aryl hydrocarbon receptor (Homo sapiens), sequence (P35869 whole entry, looked up): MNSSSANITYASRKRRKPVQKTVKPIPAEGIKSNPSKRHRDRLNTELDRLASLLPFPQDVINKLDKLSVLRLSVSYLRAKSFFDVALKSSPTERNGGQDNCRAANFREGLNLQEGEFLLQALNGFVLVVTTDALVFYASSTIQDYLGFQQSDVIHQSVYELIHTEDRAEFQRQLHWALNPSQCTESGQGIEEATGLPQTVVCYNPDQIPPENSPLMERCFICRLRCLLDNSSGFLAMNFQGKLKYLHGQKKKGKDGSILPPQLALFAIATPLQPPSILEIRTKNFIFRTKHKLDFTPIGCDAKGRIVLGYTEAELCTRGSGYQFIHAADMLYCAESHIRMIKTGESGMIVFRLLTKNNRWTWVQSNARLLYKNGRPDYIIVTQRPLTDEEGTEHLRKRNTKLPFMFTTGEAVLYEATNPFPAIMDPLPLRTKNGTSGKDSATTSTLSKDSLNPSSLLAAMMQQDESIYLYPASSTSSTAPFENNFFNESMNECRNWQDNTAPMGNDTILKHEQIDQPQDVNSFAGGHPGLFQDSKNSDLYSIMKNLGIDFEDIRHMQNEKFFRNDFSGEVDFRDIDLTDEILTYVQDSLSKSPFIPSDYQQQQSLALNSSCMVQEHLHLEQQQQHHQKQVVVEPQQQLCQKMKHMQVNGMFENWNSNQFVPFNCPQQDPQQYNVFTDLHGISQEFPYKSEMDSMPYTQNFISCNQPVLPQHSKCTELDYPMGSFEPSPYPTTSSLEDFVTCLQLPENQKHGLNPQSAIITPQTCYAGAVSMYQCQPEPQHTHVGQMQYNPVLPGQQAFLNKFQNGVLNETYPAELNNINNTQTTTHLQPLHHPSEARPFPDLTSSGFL
Aromatase (Homo sapiens), sequence (P11511 whole entry, looked up): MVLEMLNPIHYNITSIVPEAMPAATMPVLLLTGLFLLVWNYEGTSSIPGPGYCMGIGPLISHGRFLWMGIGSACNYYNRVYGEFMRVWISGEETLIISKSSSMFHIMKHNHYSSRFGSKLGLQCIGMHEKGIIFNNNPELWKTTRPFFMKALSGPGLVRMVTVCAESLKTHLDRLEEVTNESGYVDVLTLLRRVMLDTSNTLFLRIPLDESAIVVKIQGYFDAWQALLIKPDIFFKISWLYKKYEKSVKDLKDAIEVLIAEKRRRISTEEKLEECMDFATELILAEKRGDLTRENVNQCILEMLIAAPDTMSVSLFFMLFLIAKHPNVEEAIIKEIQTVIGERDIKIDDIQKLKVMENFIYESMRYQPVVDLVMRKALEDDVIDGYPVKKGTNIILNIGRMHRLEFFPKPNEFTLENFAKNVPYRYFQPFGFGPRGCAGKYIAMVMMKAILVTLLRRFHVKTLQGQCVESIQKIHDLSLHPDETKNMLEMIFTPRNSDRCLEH
Estrogen receptor (Homo sapiens), sequence (P03372 whole entry, looked up): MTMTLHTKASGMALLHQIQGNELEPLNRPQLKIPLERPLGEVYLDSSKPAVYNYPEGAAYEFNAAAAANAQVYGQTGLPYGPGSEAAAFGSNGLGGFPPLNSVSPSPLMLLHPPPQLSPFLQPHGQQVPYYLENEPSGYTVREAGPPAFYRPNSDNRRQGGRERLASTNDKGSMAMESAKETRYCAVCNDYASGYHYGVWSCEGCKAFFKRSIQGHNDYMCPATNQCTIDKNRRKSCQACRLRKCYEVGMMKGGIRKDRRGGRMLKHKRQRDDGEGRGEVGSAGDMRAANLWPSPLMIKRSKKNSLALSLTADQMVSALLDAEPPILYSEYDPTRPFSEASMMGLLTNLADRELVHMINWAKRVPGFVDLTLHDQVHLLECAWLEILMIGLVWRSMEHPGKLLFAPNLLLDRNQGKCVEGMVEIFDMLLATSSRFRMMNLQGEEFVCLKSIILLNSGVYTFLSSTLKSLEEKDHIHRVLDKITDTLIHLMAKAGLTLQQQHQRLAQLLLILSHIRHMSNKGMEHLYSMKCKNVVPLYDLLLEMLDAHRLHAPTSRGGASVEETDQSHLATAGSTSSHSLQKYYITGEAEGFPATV

Take `CCC(C)(C)c1cc(O)c(C(C)(C)CC)cc1O`: the Potency result in experiment [1], in [2], in experiment [3], in [4], in experiment [6] and in [8] was “inactive” throughout. In experiment [9], the Potency entry is “inactive”. Besides, the activity change, negative = inhibition in experiment [5] is 6.54% (active). Also, the Potency in experiment [7] was 24.3 µM (active); in [10], 21.9 µM (active); in experiment [11], 54.5 µM (active); in experiment [12], 38.9 µM (active).

`O=S(=O)(O)CCCN1CCOCC1`: the Potency entry in experiment [13], in [2], in [14], in experiment [15], in [3] and in [4] was “inactive” in each case. Moreover, the Potency result in [5], in experiment [6], in experiment [7], in [16], in experiment [8] and in experiment [9] was “inactive” each time. The Potency entry in experiment [17], in experiment [10], in experiment [11] and in [12] was “inactive” in each case.

Regarding `Oc1ccc(-c2ccccc2)c(Cl)c1`, the Potency result in [1], in experiment [2], in experiment [15], in experiment [5], in [6] and in experiment [7] was “inactive” in each case. Further, the Potency result in experiment [16], in [8], in [9], in [17], in experiment [11] and in experiment [12] was “inactive” each time. The values for the Potency in [3] and in experiment [4] were 61.6 µM [inconclusive] (active) and 54.5 µM (active), respectively.

In the case of `CN1[C@@H]2CC[C@@H]1CC(OC(=O)C(CO)c1ccccc1)C2` (some centres undefined), the Potency result in experiment [1], in experiment [15], in [6], in [7], in experiment [16] and in [9] was “inactive” each time. Moreover, the Potency result in experiment [10] and in [12] was “inactive” throughout.

Regarding `SCCCCCCCCS`, the Potency entry in experiment [1], in [2], in [15], in [6], in experiment [7] and in experiment [16] was “inactive” each time. Besides, the Potency entry in experiment [8], in experiment [9], in experiment [17] and in [10] was “inactive” each time. In addition, in experiment [11], the Potency was 43.3 µM (active).

For the compound `CO[C@H]1C=CO[C@@]2(C)Oc3c(C)c(O)c4c(O)c(cc(O)c4c3C2=O)NC(=O)/C(C)=C\C=C/[C@H](C)[C@H](O)[C@@H](C)[C@@H](O)[C@@H](C)[C@H](OC(C)=O)[C@@H]1C`, the Potency was 48.9 µM (active) in experiment [1]; “inactive and 34.6 µM (active)” in [6]; “inactive and 21.8 µM (active)” in experiment [7]; “inactive and 13.8 µM (active)” in [16]. In addition, the Potency entry in experiment [14], in experiment [15], in experiment [3], in experiment [4], in experiment [5] and in experiment [8] was “inactive” each time. In addition, the Potency result in [9], in experiment [17], in experiment [10], in [11], in [12] and in experiment [18] was “inactive” each time.

Turning to `CC(=O)Oc1ccc(C2(c3ccc(OC(C)=O)cc3)Oc3ccccc3NC2=O)cc1`, the Potency in experiment [13] is 5.96 µM (active); in experiment [14], 8.49 µM [inconclusive] (active); in experiment [3], 7.56 µM [inconclusive] (active). Also, the Potency entry in experiment [2], in experiment [15], in [6], in experiment [7], in [16] and in [8] was “inactive” each time. Besides, the Potency entry in [9], in experiment [17], in [10], in experiment [11], in [12] and in experiment [18] was “inactive” each time.

For the compound `c1ccc(Nc2cccc3ccccc23)cc1`, the Potency in experiment [1] is 69.5 µM (active); in [3], 44.2 µM [inconclusive] (active) and 17.4 µM [activator] (active); in experiment [4], 13.9 µM (active) and 9.69 µM (active); in experiment [7] it was 43.8 µM (active) and 61.1 µM (active); in experiment [16] it was 39.1 µM (active); in experiment [8], 49.2 µM (active) and 54.5 µM (active). For the same compound, the Potency in experiment [19] is 49.6 µM (active) and inactive. The Potency entry in experiment [2], in experiment [15], in experiment [5], in experiment [6], in [9] and in [17] was “inactive” in each case. Moreover, the Potency result in [10], in experiment [20], in experiment [11], in experiment [12] and in [18] was “inactive” in each case.

`Cc1cc(Nc2ccc(O)cc2)ccc1N`: the Potency in [1] is 12.1 µM (active); in [6], 54.2 µM (active); in experiment [7] it was 27.2 µM (active); in [16], 24.2 µM (active); in [10] it was 12.2 µM (active). The Potency result in experiment [2], in experiment [15], in experiment [17] and in [12] was “inactive” in each case.

Regarding `CC(C)=C1CC[C@@H](C)CC1=O`, the Potency entry in experiment [13], in [2], in [14], in experiment [15], in [3] and in experiment [6] was “inactive” each time. Besides, the Potency entry in experiment [7], in experiment [16], in experiment [8], in [9], in experiment [17] and in experiment [19] was “inactive” each time. For the same compound, the Potency entry in experiment [10], in experiment [20], in experiment [11], in experiment [12] and in [18] was “inactive” each time.

As to `C/C=C/C=N/NC(=O)c1ccncc1`, the Potency entry in experiment [1], in experiment [2], in experiment [15], in experiment [6], in experiment [7] and in experiment [16] was “inactive” in each case. Besides, the Potency entry in [9], in experiment [17], in experiment [19], in experiment [10] and in experiment [11] was “inactive” in each case. For the same compound, the Potency is 9.44 µM (active) in [8], 6.68 µM (active) in experiment [20] and 18.8 µM (active) in experiment [12].

As to `Clc1ccc(C(Cn2ccnc2)OCc2ccsc2Cl)c(Cl)c1` (centres undefined), the Potency in [1] was 13.3 µM (active); in experiment [7], 5.31 µM (active); in experiment [9], 26.6 µM (active). For the same compound, the Potency result in experiment [5], in [6], in [16], in [8], in [17] and in [12] was “inactive” each time.

Take `C[C@@]12C(=O)OC(=O)[C@]1(C)C1CCC2O1`: the Potency was 2.27 µM (active) in [1]; 4.06 µM [inconclusive] (active) in [14]; 3.59 µM (active) in [16]; 0.569 µM (active) in [9]; 4.22 µM (active) in experiment [11]. Further, the Potency entry in experiment [2], in [3], in experiment [10], in experiment [12] and in [18] was “inactive” each time.
